Source: PubChem BioAssay (NCATS)
Where “and” joins values, the source holds several entries; their conditions need not be identical. Identical values can stand only once. Results filed as inconclusive are left out. A call without a number means that no potency is given here. Values without a mark were called inactive. Calls of active or inactive are those of the source. Unless noted, calls come from the whole dose curve; as a rule, active = well fitted curve in the direction sought with a large enough effect; inconclusive = small, poorly fitted or top-dose-only effect, or another doubt; inactive = no such curve, though single readings can be large; an effect the other way counts as inactive or inconclusive.

Experiments:
[1] = molecular target: Protein phosphatase 1D (Homo sapiens) (UniProt O15297); experiment: RapidFire Mass Spectrometry qHTS Assay for Modulators of WT P53-Induced Phosphatase 1 (WIP1) (AID 1347424);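 note: amount of dephosphorylated VEPPL-S-QETFS peptide product formed by WIP1; series mostly up to about 63 µM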
Chain of Protein phosphatase 1D (Homo sapiens) (O15297 whole entry, looked up): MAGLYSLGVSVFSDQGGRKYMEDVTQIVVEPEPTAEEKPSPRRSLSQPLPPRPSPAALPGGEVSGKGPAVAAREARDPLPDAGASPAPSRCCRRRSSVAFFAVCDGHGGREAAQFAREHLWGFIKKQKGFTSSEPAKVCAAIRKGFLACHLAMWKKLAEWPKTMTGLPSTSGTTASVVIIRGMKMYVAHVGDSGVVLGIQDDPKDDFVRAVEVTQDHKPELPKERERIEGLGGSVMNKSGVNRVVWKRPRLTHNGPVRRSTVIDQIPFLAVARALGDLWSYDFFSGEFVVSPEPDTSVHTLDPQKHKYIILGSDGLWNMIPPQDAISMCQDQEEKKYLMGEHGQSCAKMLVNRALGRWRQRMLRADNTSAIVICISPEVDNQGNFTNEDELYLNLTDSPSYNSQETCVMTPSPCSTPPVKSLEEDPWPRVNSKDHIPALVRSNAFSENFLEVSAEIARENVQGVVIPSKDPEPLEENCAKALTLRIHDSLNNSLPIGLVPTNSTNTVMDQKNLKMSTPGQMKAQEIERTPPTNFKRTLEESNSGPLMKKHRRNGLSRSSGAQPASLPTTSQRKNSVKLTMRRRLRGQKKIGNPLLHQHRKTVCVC
In short: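 10 nM WIP1 + cpd, 1 h RT; + 2 uM VEPPL-pS-QETFS, 5 min RT; stop 0.5% formic acid; labelled product standard 1 uM; RapidFire MS. Buffer 50 mM Tris pH 7.5, 30 mM MgCl2, 1 mM TCEP.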

[2] = molecular target: Protein phosphatase 1D (Homo sapiens) (UniProt O15297); experiment: Rhodamine-PBP qHTS Assay for Modulators of WT P53-Induced Phosphatase 1 (WIP1) (AID 1347425)
In short: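 WIP1 (5 nM final) was preincubated with compound for 1 hour at room temperature. It then dephosphorylated 10 uM VEPPL-pS-QETFS peptide in Tris-HCl pH 7.5 with 30 mM MgCl2. Released Pi was detected by 10 uM Rh-PBP fluorescence (ex 525/em 598 nm) read at 1-min intervals for 11 min, as delta f1 - f0.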

[3] = Primary qHTS for inhibitors of La Crosse Virus (LACV) - induced cell death in SH-SY5Y cells (AID 1508616);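 note: top concentration of the series differs between compounds; higher means more rescue of cells from virus-induced death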
In short: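 Readout was luminescence from ATPLite 1step added after a 6-day LACV infection (0.01 MOI) of SH-SY5Y cells that had received pin-transferred compound 24 hr after seeding.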

[4] = molecular target: Calcium and integrin-binding protein 1 (Homo sapiens) (UniProt Q99828); experiment: Primary qHTS for Identification of Calcium Integrin Binding Protein 1 (CIB1) Competitor (AID 1508620);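 note: GST tagged CIB1 binding a fluorescein labelled alphaIIb integrin peptide tracer; top concentration of the series differs between compounds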
Chain of Calcium and integrin-binding protein 1 (Homo sapiens) (Q99828 whole entry, looked up): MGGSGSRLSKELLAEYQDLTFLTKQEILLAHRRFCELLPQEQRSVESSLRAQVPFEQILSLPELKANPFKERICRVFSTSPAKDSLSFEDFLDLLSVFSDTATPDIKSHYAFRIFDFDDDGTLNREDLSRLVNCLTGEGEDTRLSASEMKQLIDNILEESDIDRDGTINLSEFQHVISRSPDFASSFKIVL
In short: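 CIB1-GST (1 uM final) and compound incubated 15 min at room temperature before adding FITC-alphaIIb peptide tracer (100 nM final). Competition for binding read by fluorescence polarization (ex 480, em 540) after another 15 min at room temperature.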

[5] = Primary qHTS for small molecule stabilizers of the endoplasmic reticulum resident proteome: Secreted ER Calcium Modulated Protein (SERCaMP) assay (AID 1508630)
In short: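 GLuc-SERCaMP-expressing SH-SY5Y cells, pretreated 16 h with compound, are challenged with thapsigargin to empty ER calcium stores; after 4 h, coelenterazine is added directly to the medium and luminescence is imaged.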

[6] = Primary qHTS for inhibitors of nuclear receptor binding SET domain protein 2 (NSD2) in an isogenic RCH-ACV NSD2 p.E1099K mutant (9B) (AID 1645876); note: nearly all actives have a fitted effect of over 70% in size; note: potency is the fitted concentration of half-maximal effect
[7] = Primary qHTS for inhibitors of nuclear receptor binding SET domain protein 2 (NSD2) in an RCH-ACV wild type WT cells (2C) (AID 1645877); note: nearly all actives have a fitted effect of over 70% in size; note: potency is the fitted concentration of half-maximal effect
[8] = A High-Content qHTS Against Drug Library for the Identification of Small Molecules that Inhibit DYT1 Early Onset Primary Dystonia-Associated Cell Pathology (AID 1645839; calls by dose curve; note: series mostly up to about 46 µM)
In short: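 In this high-content image screen, delE TorsinA mislocalization in inducible Flp-In 293 cells is scored as %pathology, with cell count serving as the counterscreen. Compound exposure lasts 48 h under tetracycline induction in reduced-serum medium.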

[9] = molecular target: Cytochrome P450 2D6 (Homo sapiens) (UniProt P10635); experiment: Cytochrome P450 family 2 subfamily D member 6 (CYP2D6) small molecule antagonists: luciferase biochemical (cell-free) qHTS assay (AID 1645840; active = well fitted curve in the direction sought with a large enough effect in the repeat runs; an effect the other way counts as inactive or inconclusive; note: nearly all actives have a fitted effect of over 55% in size; note: potency is the fitted concentration of half-maximal effect)
Chain of Cytochrome P450 2D6 (Homo sapiens) (P10635 whole entry, looked up): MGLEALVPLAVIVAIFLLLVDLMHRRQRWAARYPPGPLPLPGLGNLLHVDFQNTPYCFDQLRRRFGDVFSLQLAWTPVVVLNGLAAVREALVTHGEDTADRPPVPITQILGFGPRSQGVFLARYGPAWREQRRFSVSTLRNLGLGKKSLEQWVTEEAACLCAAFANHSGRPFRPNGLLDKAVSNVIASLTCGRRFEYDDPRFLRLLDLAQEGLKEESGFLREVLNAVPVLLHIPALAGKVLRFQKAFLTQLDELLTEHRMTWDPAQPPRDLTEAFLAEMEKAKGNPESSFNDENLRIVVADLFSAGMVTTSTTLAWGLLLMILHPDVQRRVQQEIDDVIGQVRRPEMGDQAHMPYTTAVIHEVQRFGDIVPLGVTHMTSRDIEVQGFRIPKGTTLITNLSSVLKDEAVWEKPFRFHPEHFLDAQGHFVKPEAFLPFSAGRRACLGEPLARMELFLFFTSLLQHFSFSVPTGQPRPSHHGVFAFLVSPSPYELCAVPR
In short: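 P450-Glo luminescent screen: recombinant CYP2D6 enzyme–proluciferin substrate mix preincubated with compound 10 min at room temperature, then NADPH regeneration added for 1 h at room temperature. Detection reagent added for 20 min; luciferin light read as relative luminescence units.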

[10] = molecular target: Cytochrome P450 2C9 (Homo sapiens) (UniProt P11712); experiment: Cytochrome P450 family 2 subfamily C member 9 (CYP2C9) small molecule antagonists: luciferase biochemical (cell-free) qHTS assay (AID 1645842; active = well fitted curve in the direction sought with a large enough effect in the repeat runs; an effect the other way counts as inactive or inconclusive; note: nearly all actives have a fitted effect of over 55% in size; note: potency is the fitted concentration of half-maximal effect)
Chain of Cytochrome P450 2C9 (Homo sapiens) (P11712 whole entry, looked up): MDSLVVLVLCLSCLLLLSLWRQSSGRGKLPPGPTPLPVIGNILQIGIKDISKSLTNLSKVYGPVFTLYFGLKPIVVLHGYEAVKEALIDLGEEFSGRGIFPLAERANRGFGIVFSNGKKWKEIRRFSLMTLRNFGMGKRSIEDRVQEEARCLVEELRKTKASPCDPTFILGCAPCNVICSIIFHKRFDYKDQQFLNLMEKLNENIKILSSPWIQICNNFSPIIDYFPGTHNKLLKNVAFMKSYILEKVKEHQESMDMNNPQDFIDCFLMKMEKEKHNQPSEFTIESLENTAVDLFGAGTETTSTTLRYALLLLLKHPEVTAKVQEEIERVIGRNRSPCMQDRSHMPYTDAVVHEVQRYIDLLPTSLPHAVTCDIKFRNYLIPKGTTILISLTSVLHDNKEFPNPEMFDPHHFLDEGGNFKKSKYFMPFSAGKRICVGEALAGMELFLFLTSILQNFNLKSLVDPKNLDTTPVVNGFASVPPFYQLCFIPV
In short: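 Luminescence, after 20 min with luciferin detection reagent, reflected CYP2C9 turnover during a 1 h NADPH-driven reaction at 37C. Enzyme-substrate mix contained 0.4% bovine serum albumin and was preincubated with compound 10 min at room temperature.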

| Structure (SMILES) | Potency [1] | outcome [2] | Potency [3] | Potency [4] | Potency [5] | Potency [6] | Potency [7] | Potency [8] | Potency [9] | Potency [10] |
| --- | --- | --- | --- | --- | --- | --- | --- | --- | --- | --- |
| CC(Cc1ccccc1)(NC(=O)CN)c1ccccc1 (stereo not drawn) | inactive | inactive | inactive | inactive | inactive | inactive | inactive | – | – | – |
| CCCCCCCCCCCCCCNCCO | inactive | inactive | inactive | inactive | – | 7.5 µM (active) | 7.5 µM (active) | inactive | 6.17 µM (active) | inactive |
| CC1(C)O[C@@H]2[C@@H](CO[C@@]3(COS(N)(=O)=O)OC(C)(C)O[C@@H]23)O1 | inactive | inactive | inactive | inactive | inactive | inactive | inactive | – | inactive | inactive |
| C=C1C(=C/C=C2\CCC[C@]3(C)[C@@H]([C@H](C)/C=C/[C@@H](O)C4CC4)CC[C@@H]23)C[C@@H](O)C[C@@H]1O | inactive | inactive | inactive | inactive | inactive | 15 µM (active) | 16.8 µM (active) | – | 24.5 µM (active) | – |
| C#C[C@]1(O)CC[C@H]2[C@@H]3CCC4=CC(=O)CC[C@@H]4[C@H]3CC[C@@]21C | inactive | inactive | inactive | inactive | inactive | – | 26.6 µM (active) | – | – | – |
| O=C1OCCN1/N=C/c1ccc([N+](=O)[O-])o1 | inactive | inactive | inactive | inactive | – | – | – | inactive | – | – |
| CCN1CCC[C@H]1CNC(=O)c1c(OC)ccc(Br)c1OC | inactive | inactive | inactive | inactive | inactive | inactive | inactive | – | – | inactive |
| CC(C)n1nc(-c2cc3cc(O)ccc3[nH]2)c2c(N)ncnc21 | inactive | inactive | inactive | inactive | inactive | 29.9 nM (active) and 3.32 µM (active) | 47.3 nM (active) and 3.32 µM (active) | – | 13.5 µM (active) | 1.95 µM (active) and 1.51 µM (active) |
| CCCCS(=O)(=O)N[C@@H](Cc1ccc(OCCCCC2CCNCC2)cc1)C(=O)O | inactive | inactive | inactive | inactive | – | inactive | inactive | inactive | inactive | inactive |
| COc1cc(/C=C/C(=O)O[C@H]2CC[C@]34C[C@]35CC[C@]3(C)[C@@H]([C@H](C)CCC=C(C)C)CC[C@@]3(C)[C@@H]5CC[C@H]4C2(C)C)ccc1O | inactive | inactive | inactive | inactive | – | – | – | inactive | inactive | inactive |
| NC(CO)(CO)CO | inactive | inactive | inactive | inactive | – | inactive | inactive | inactive | inactive | inactive |
| Cc1ccc(C(=O)C(C)CN2CCCCC2)cc1 (stereo not drawn) | inactive | inactive | inactive | inactive | inactive | inactive | 21.1 µM (active) | – | 1.74 µM (active) | inactive |
| O=C1[C@H]2CCCC[C@H]2C(=O)N1CCCCN1CCN(c2nsc3ccccc23)CC1 | inactive | inactive | inactive | inactive | – | 21.1 µM (active) | 23.7 µM (active) | inactive | 12.3 µM (active) | inactive |
| N[C@@H](CCC(=O)N[C@@H](CS)C(=O)NCC(=O)O)C(=O)O | inactive | inactive | inactive | inactive | inactive | inactive | inactive | – | inactive | inactive |
| COc1c2occc2c(OC)c2c(=O)cc(C)oc12 | inactive | inactive | inactive | inactive | inactive | inactive | inactive | – | 15.5 µM (active) | 11 µM (active) |
| Oc1cc(O)c2c(c1)O[C@H](c1ccc(O)c(O)c1)[C@H](O)C2 | inactive | inactive | inactive | inactive | inactive | inactive | inactive | – | inactive | inactive |
| CC[C@@H](CO)NCCN[C@@H](CC)CO | inactive | inactive | inactive | inactive | – | inactive | inactive | inactive | inactive | inactive |
| C#C[C@]1(OC(C)=O)CC[C@H]2[C@@H]3CCC4=C[C@@H](OC(C)=O)CC[C@@H]4[C@H]3CC[C@@]21C | inactive | inactive | inactive | inactive | inactive | – | 18.8 µM (active) | – | inactive | 13.6 µM (active) |
